UbGFP stabilizer: inhibits proteasome, raising ubiquitin-GFP reporter fluorescence; Ubiquitin-GFP reporter cells, proteasome inhibition, GFP fluorescence; response scale: untreated = 0%, 10 µM MG-132 = 100%; Potency, µM (doses to about 45.9 µM), for the others: at the top dose activation (GFP accumulation), most hits filed as activators; 67,000 tested, under 10 active; AID 526; active = well fitted activation curve with a large enough effect, not every such curve was filed as active; inconclusive = small, poorly fitted or top-dose-only effect, or another doubt; inactive = no such curve, though single readings can be large or run the other way; note: potency is the fitted concentration of half-maximal effect
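U2OS cells expressing ubiquitin(G76V)-GFP, seeded overnight in 0.5% FBS medium, then treated 4 hr at 37 C across 46 uM to 2.9 nM. GFP-positive cells counted by laser cytometry (488 ex/515 em); %activity scaled between basal and 10 uM MG-132.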
Pol III holo inh: inhibitors of bacterial DNA polymerase III holoenzyme. reconstituted DNA polymerase III holoenzyme replication, biochemical. Potency, µM (titrated, usually from 57.1 µM), inactives show at the top dose activity change, negative = inhibition. 71,000 compounds, 0.25% hits. AID 603; note: potency is the fitted concentration of half-maximal effect; % is set by controls: 0 for no effect and ±100 for the full control effect
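Reconstituted *E. coli* holoenzyme (0.35 nM Pol III, 1 nM beta, 154 nM SSB, 2 nM primase) was preincubated with compound for 15 min at RT. Synthesis on 1.4 nM ssM13Gori ran 35 min, then was stopped with PicoGreen/EDTA and read as dsDNA fluorescence.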
Tau filament bind: tau filament binding. P10636. recombinant tau filaments, thioflavin S fluorescence, 15 h; filaments grown with octadecylsulfate alongside compound. Potency, µM (series often up to 57.1 µM), for inactives: at the top dose activity change, negative = inhibition. 71,000 compounds, 2% hits. AID 596;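 note: potency is the fitted concentration of half-maximal effect; % is set by controls: 0 for no effect and ±100 for the full control effect; actives lower thioflavin S fluorescence by blocking filaments or displacing dye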
Target sequence (P10636 whole entry, looked up): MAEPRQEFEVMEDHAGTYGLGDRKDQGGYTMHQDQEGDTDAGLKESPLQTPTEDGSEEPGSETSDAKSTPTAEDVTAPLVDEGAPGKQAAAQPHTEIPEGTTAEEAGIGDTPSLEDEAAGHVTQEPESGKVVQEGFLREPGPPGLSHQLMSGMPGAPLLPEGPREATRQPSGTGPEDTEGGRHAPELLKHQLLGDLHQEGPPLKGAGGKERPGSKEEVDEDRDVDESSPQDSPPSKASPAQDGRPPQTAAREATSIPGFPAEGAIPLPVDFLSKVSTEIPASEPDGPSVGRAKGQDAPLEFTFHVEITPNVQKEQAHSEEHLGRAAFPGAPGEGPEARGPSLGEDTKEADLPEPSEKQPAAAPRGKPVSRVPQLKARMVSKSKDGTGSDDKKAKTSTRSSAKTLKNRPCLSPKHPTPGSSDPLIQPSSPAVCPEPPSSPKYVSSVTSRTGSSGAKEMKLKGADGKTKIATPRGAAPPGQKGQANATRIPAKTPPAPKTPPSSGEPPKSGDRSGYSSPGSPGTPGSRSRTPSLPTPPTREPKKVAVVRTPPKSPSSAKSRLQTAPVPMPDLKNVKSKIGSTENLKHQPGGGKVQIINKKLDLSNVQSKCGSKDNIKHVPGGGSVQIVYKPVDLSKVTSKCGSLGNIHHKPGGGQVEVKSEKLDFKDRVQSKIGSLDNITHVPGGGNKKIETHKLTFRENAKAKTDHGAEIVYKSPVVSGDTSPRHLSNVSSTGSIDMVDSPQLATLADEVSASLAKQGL
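His-tagged recombinant human tau (exons 2, 3 and 10 included), 1 uM, was induced to fibrillize by 30 uM sodium octadecylsulfate with compound present. After 15 h at 37 C, thioflavine S fluorescence (ex 450, em 510 nm) was read.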
GFP derepression: derepresses silenced GFP locus in mouse C127i cells; mouse C127i GFP locus derepression, cytometry, 30 h; Potency, µM (series often up to 46.1 µM), inactives show at the highest dose GFP derepression (activation); 68,000 compounds, 0.09% hits; AID 597; note: % of control where 0% means no effect
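Murine C127i mammary cells carrying a silenced, stably integrated CMV-driven GFP reporter were treated with compound for 30 hours at 37 C. After PBS washes, GFP-positive cells were counted by laser-scanning microplate cytometry.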
HBB splicing: alters splicing of the hemoglobin beta chain | HBB splicing reporter cell assay, activation; EGFP reporter with mutant IVS2-654 intron; response scale: normalised to 500 nM splice-correcting PNA | Potency, µM (doses to about 46.1 µM), without a hit: at the highest dose activation, most hits filed as activators | 65,000 compounds, 0.06% hits | AID 925; note: potency is the fitted concentration of half-maximal effect; 0% is about no effect
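Compounds were applied for 2 days to HeLa EGFP-654 cells, 500/well in Optimem with 2% FCS. The reporter's EGFP is disrupted by mis-splicing of beta-globin intron IVS2-654. Readout: summed well GFP fluorescence from 488 nm laser scanning; reference was 500 nM antisense […] 654 PNA.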
ALOX15 inhib: 15-hLO (ALOX15) enzyme inhibition; P16050; Potency, µM (series often up to 57.1 µM), for the others: top-dose activity change, negative = inhibition, actives largely listed as inhibitors; purified 15hLO-1, xylenol orange hydroperoxide absorbance; 74,000 compounds, 1.4% hits; AID 887; note: potency is the fitted concentration of half-maximal effect; % is set by controls: 0 for no effect and ±100 for the full control effect; nearly all actives have a fitted effect of over 55% in size
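Inhibition is scored from a chromogenic endpoint. After 15 min enzyme-compound contact, arachidonic acid (50 uM final) reacts 6 min with 40 nM 15hLO-1 at room temperature, then Fe-XO reagent is added for 30 min and absorbance ratio recorded.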
Numbers without * were called inactive; ? = inconclusive; · = no result given; ! = a repeat was not active; [ ] = another dose, or the depositor's remark. Hits are enriched below; roughly 3.2% of the tested compounds scored in any of these assays. Unless noted, calls come from the whole dose curve; as a rule, active = well fitted curve in the direction sought with a large enough effect; inconclusive = small, poorly fitted or top-dose-only effect, or another doubt; inactive = no such curve, though single readings can be large; an effect the other way counts as inactive or inconclusive.

SMILES	UbGFP stabilizer	Pol III holo inh	Tau filament bind	GFP derepression	HBB splicing	ALOX15 inhib
Cc1c(N=Cc2ccco2)c(=O)n(-c2ccccc2)n1C	8%[9.17 µM]	1%[11.4 µM]	-2%[11.4 µM]	-2%	-5%[0.0738 µM]	3%[11.4 µM]
COc1cc2c(cc1OC)-c1cc(NCc3ccccn3)nc(=O)n1CC2	·	-12%	-5%	0%	0%[0.369 µM]	13µM*
COc1cccc(Cn2c(=O)c(C)nc3cnc(Nc4cccc(OC)c4)nc32)c1	2%	1%	30%	2%[9.22 µM]	0%	1%
OCCN1CCN(c2ncnc3nc[nH]c23)CC1	10%	1%	25µM*	·	-1%	?
Nc1nc(-c2ccco2)c(-c2ccco2)s1	1%	?	?	0%	-7%	20µM*
CCN1CCN(c2cc(C)c3cc(NC(=O)c4cnccn4)ccc3n2)CC1	1%	-10%	10µM*	0%	0%	-11%
Cc1c(N=c2c(=O)c3ccccc3c2=O)c(=O)n(-c2ccccc2)n1C	-14%	-10%	16µM*	0%	0%	-14%
CN(c1ccccc1)S(=O)(=O)c1ccc(C(=O)OCC(=O)NCc2ccco2)cc1	0%	-4%	0%	5%	0%[57.5 µM]	5%
CC1(C(=O)Nc2nccs2)Cc2ccccc2C(=O)O1 (stereo unspecified)	1%	-5%	13µM*	3%	-2%	?
CC1(C)CC(=O)C2=C(C1)Oc1ncn(CCCn3ccnc3)c(=N)c1C2c1ccccc1 (stereo unspecified)	-1%	-6%	19%	0%	-1%[0.369 µM]	27%
Oc1ccccc1-c1cc(-c2ccccc2Cl)[nH]n1	-4%	7%	-9%	-3%	0%	13µM*
N#Cc1c(/N=C/c2ccco2)sc2c1CCC2	-4%	-10%	16µM*	-4%	0%	-8%
O=S(=O)(Nc1ccc(S(=O)(=O)N2CCCCC2)cc1)c1cccs1	0%	-2%	2%	6%	0%	-1%
CCS(=O)(=O)Nc1c(C(=O)O)[nH]c2ccccc12	2%	-6%	20µM*	-3%	2%	-1%
COc1ccc(-c2cc(C(=O)N/N=C\c3cc(OC)c(OC)c(OC)c3)[nH]n2)cc1	·	·	·	·	·	-8%
CC1(C)[C@@H](CC(=O)O)CCC[C@@H]1CC(=O)O	-6%[9.17 µM]	1%[11.4 µM]	3%[11.4 µM]	0%[9.22 µM]	3%[9.22 µM]	4%[11.4 µM]
COCC(C)OC(=O)C(C#N)c1nc2ccccc2nc1N1CCN(Cc2ccccc2)CC1 (stereo unspecified)	11%	-3%	3.2µM*	0%	5%	12%
C=C1CC[C@@H](O)C/C1=C/C=C1\CCC[C@]2(C)[C@@H]1CC[C@H]2[C@@H](C)/C=C\[C@@H](C)C(C)C	-6%	5%	11%	-2%[9.22 µM]	·	·
O=C(Nc1ccc2c(c1)OCO2)[C@@H]1[C@@H]2C(=O)N(C3CCCCC3)C(=O)[C@@H]2C2c3ccccc3C=CN21 (stereo partly specified)	2%	-1%	?	0%	-3%[57.5 µM]	?
CC1(N)CCC(C(C)(C)N)CC1 (stereo unspecified)	·	4%	6%	·	0%	-12%
COc1ccc(-n2c(C)cc(C(=O)CSc3nn4c(=O)c(C(C)(C)C)nnc4s3)c2C)cc1	2%	-8%	20µM*	1%	-1%	-2%
CN(C)Cc1ccccc1-c1nc(NC2CCNCC2)c2ccccc2n1	1%	25µM*	27%	-7%[9.22 µM]	0%	24%
COc1ccc(C(=O)N2CCC3(CCCN(c4ccc(-c5ccccc5)cc4)C3)CC2)cc1	-4%	-1%	-15%	-5%[9.22 µM]	2%	-6%
CCOC(=O)c1ccc(-n2c(=S)sc3c(=O)[nH]c(C)nc32)cc1	-7%	-2%	8%	-1%	-4%	10µM*
O=C(O)/C=C(/C(=O)O)[C@]12CCN3CC4=CCO[C@@H]5CC(=O)N[C@@H]1[C@H]5[C@H]4C[C@H]32	0%[9.17 µM]	-11%[11.4 µM]	3%[11.4 µM]	-3%[9.22 µM]	3%[9.22 µM]	11%[11.4 µM]
SMILES	UbGFP stabilizer	Pol III holo inh	Tau filament bind	GFP derepression	HBB splicing	ALOX15 inhib
Cc1nc2cccc([N+](=O)[O-])c2n1CCCN(C)C	-3%[9.17 µM]	-6%[11.4 µM]	-9%[11.4 µM]	2%[9.22 µM]	5%[9.22 µM]	2%[11.4 µM]
COc1cc(/C=C\c2ccc(OC)cc2OC)cc(OC)c1	1%	1%	?	0%	·	-29%[25.6 µM]
CC[C@H](C)C(=O)O[C@@H]1CCC=C2C=C[C@H](C)[C@@H](CC[C@H]3C[C@@H](O)CC(=O)O3)[C@H]21	-5%	-1%	11%	-2%	2%	·
COc1ccc(CCn2c(=N)c(C#N)cc3c(=O)n4ccccc4nc32)cc1	·	·	·	2%[20.6 µM]	·	·
CC(NS(C)(=O)=O)C(c1cccs1)N1CCN(c2ccccc2)CC1 (stereo unspecified)	-5%	-13%	-3%	10%	-2%	5%
CC(C)COC[C@H](CN(Cc1ccccc1)c1ccccc1)N1CCCC1	4%[20.5 µM]	-4%[25.6 µM]	-22%[25.6 µM]	0%[20.6 µM]	1%[20.6 µM]	0%[25.6 µM]
CSc1ccc2c(c1)N(CC[C@H]1CCCCN1C)c1ccccc1S2	9%[20.5 µM]	-3%[25.6 µM]	4µM*!	-2%[20.6 µM]	-1%[20.6 µM]	?
N[C@H](Cc1c[nH]c2ccccc12)C(=O)O	·	·	·	·	·	-6%
CCC(CC)COC(=O)C(C#N)c1nc2ccccc2nc1N1CCOCC1 (stereo unspecified)	0%	-7%	3.2µM*	2%	-3%[57.5 µM]	-26%
Cc1ccc(C(=O)Nc2ccccc2N2CCOCC2)c(C)c1	·	·	·	·	·	-8%
COc1ccccc1N1CCN(S(=O)(=O)c2ccc3c4c(cccc24)C(=O)N3C)CC1	11%	5%	25µM*	4%	-1%	-6%
CCN(CC)c1ccc(NC(=O)Nc2cccc(C(C)=O)c2)cc1	2%	2%	20µM*	1%	2%	-12%
O=C(O)/C=C\C=C/c1ccc2c(c1)OCO2	-3%[9.17 µM]	8%[11.4 µM]	7%[11.4 µM]	2%[9.22 µM]	-1%[9.22 µM]	-4%[11.4 µM]
O=C(Sc1nnc(-c2ccccc2)o1)N1c2ccccc2Sc2ccccc21	-5%[9.17 µM]	6%[11.4 µM]	-22%[11.4 µM]	0%	1%[0.0738 µM]	2.5µM*
O=c1c(-c2cc(F)cc(F)c2)nc2cnc(N3CCNCC3)nc2n1C1CC1	-2%	-8%	177%	14%[9.22 µM]	1%	2%
CC(=O)NCCNc1ncncc1-c1ccc(N(C)C)cc1	-3%	-3%	6%	-1%[9.22 µM]	-1%	13µM*
Cc1nn(-c2ccc(S(=O)(=O)O)cc2)c(O)c1N=Nc1ccc(-c2ccc(N=Nc3ccc4c(S(=O)(=O)O)cc(S(=O)(=O)O)c(N)c4c3O)c(O)c2)cc1O.[Cu].[Cu]	1%[9.17 µM]	1.3µM*	-22%[11.4 µM]	0%[9.22 µM]	1%[9.22 µM]	4µM*
NC(=O)CNCCC(c1ccccc1)c1ccccc1	0%	-6%	-6%	1%	-1%	20µM*!

Source: PubChem (National Center for Advancing Translational Sciences (NCATS))
